From PubChem BioAssay (NCATS)
Inconclusive results are not listed. Active and inactive are the calls of the source. Calls follow the shape of the dose curve; as a rule, active = well fitted inhibition curve with a large enough effect; inconclusive = small, poorly fitted or top-dose-only effect; inactive = flat fitted curve, though single readings scatter.

Tests used:
Test in all cases: qHTS profiling for inhibitors of Plasmodium falciparum proliferation (AID 504749); also: nearly all actives have a fitted effect of over 60% in size
Details in all cases: P. falciparum in erythrocytes, SYBR Green DNA, 72 h; series mostly up to 28.7 µM
[1] = tested on: CP297
In short: (§1)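 Parasite proliferation within erythrocytes, 72 h exposure. Endpoint: SYBR Green I fluorescence after overnight lysis at room temperature. Controls: 0.29 uM artemisinin, DMSO.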

[2] = tested on: CP305
In short: as §1

[3] = tested on: CP315
In short: as §1

[4] = tested on: CP325
In short: as §1

[5] = tested on: CP329
In short: as §1

[6] = tested on: CP335
In short: as §1

[7] = tested on: DFO2036
In short: as §1

[8] = tested on: DIV17
In short: as §1

[9] = tested on: DIV30
In short: as §1

[10] = tested on: Dd2
In short: as §1

[11] = tested on: ECU
In short: as §1

[12] = tested on: FAB9
In short: as §1

[13] = tested on: GB4
In short: as §1

[14] = tested on: HB3
In short: as §1

[15] = tested on: ICS
In short: as §1

[16] = tested on: JCK
In short: as §1

[17] = tested on: N140
In short: as §1

[18] = tested on: P93_24
In short: as §1

[19] = tested on: P94_40
In short: as §1

[20] = tested on: DIV14
In short: as §1

Measured: Potency

Nc1ccc(C(=O)Oc2ccccc2)c(O)c1
inactive: [1] | [2] | [3] | [4] | [5] | [6] | [7] | [8] | [9] | [10] | [11] | [12] | [13] | [14] | [15] | [16] | [17] | [18] | [19]

CN1CCCN=C1COC(=O)C(O)(c1ccccc1)C1CCCCC1 (configuration not stated)
inactive: [1] | [2] | [3] | [4] | [5] | [6] | [7] | [8] | [9] | [10] | [11] | [12] | [14] | [15] | [16] | [17] | [18] | [19]

NC(=O)NS(=O)(=O)c1ccc(N)cc1
inactive: [1] | [2] | [3] | [4] | [5] | [6] | [7] | [20] | [8] | [9] | [10] | [11] | [12] | [13] | [14] | [16] | [17] | [18] | [19]

O=C(O)CCCCC1CCSS1 (configuration not stated)
inactive: [1] | [2] | [3] | [4] | [5] | [6] | [7] | [8] | [9] | [10] | [11] | [12] | [13] | [14] | [15] | [16] | [17] | [18] | [19]

O=C1c2ccccc2S(=O)(=O)N1CCCCN1CCN(c2ncccn2)CC1
inactive: [1] | [2] | [3] | [4] | [5] | [6] | [7] | [20] | [9] | [10] | [11] | [12] | [13] | [14] | [15] | [16] | [17] | [18] | [19]

CC(=O)SC[C@@H](Cc1ccccc1)C(=O)NCC(=O)OCc1ccccc1
inactive: [1] | [2] | [3] | [4] | [5] | [6] | [7] | [20] | [8] | [9] | [10] | [11] | [12] | [13] | [14] | [16] | [17] | [18] | [19]

CC[N+](C)(CC)CCOC(=O)C1c2ccccc2Oc2ccccc21
inactive: [1] | [2] | [3] | [4] | [5] | [6] | [7] | [8] | [9] | [10] | [11] | [12] | [13] | [14] | [15] | [16] | [17] | [18] | [19]

Cc1cc(-n2nc3ccc(Cl)cc3n2)c(O)c(C(C)(C)C)c1
inactive: [1] | [2] | [3] | [4] | [5] | [6] | [20] | [8] | [9] | [10] | [12] | [13] | [14] | [15] | [16]
